Results on 16 compounds are retold here after PubChem BioAssay (NCI).

Each structure is given as a SMILES string. Values joined by “and” are separate entries in the source; they are usually repeats but may differ in a detail not shown here. Identical values can stand only once. About 79,000 compounds went through this panel and 15% of them were active in at least one assay; those are over-represented in the sample as a whole. A number with no mark means an inactive call. Active and inactive are the calls of the source. Cut-off read from the data, not from the text of the source: active = growth inhibition above about 70%; inactive = the rest.

Assay [1] in a line: NCI Yeast Anticancer Drug Screen. Data for the rad50 strain (AID 155).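 Note: 0% = growth of vehicle-only cultures of the same strain.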 To be noted: S. cerevisiae rad50 strain growth inhibition, active compounds read high. Put shortly:
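Genetically altered yeast (DNA repair pathway); compound treatment; growth inhibition vs vehicle ctrl.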

Assay [2] can be described thus: NCI Yeast Anticancer Drug Screen. Data for the mec2-1 strain (AID 157). To be noted: S. cerevisiae mec2-1 strain, active compounds read high. The gist of the method:
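Mutant yeast (mec2-1) grown with compound; growth inhibition relative to vehicle control reported.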

The nature of assay [3]: NCI Yeast Anticancer Drug Screen. Data for the cln2 rad14 strain (AID 165).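 Note: 0% = growth equal to vehicle treated cultures.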 The conditions noted are these: S. cerevisiae cln2 rad14 strain, active compounds read high. Put shortly: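 Readout is yeast growth inhibition versus vehicle-treated controls, using a strain with cln2 and rad14 alterations exposed to compound.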
The nature of assay [4]: NCI Yeast Anticancer Drug Screen. Data for the bub3 strain (AID 167). The conditions noted are these: S. cerevisiae bub3 mutant strain, active compounds read high. The gist of the method:
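Yeast carrying a defined mutation is treated with each compound, and growth is compared with that of vehicle-exposed cells to give inhibition.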

A short description of assay [5]: NCI Yeast Anticancer Drug Screen. Data for the mlh1 rad18 strain (AID 175). The conditions noted are these: S. cerevisiae mlh1 rad18 strain growth inhibition, active compounds read high. Put shortly: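 Genetically defined yeast (DNA repair-deficient) exposed to compounds; growth inhibition determined relative to vehicle.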
Assay [6] in a line: NCI Yeast Anticancer Drug Screen. Data for the sgs1 mgt1 strain (AID 161).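 Note: 0% = growth of cultures given vehicle only.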 The conditions noted are these: S. cerevisiae sgs1 mgt1 strain, active compounds read high. The gist of the method:
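Yeast cells carrying a defined DNA-repair defect were exposed to test compounds. Growth inhibition was measured relative to vehicle-treated controls.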

The mark [7] stands for this setting: at 5.0 µM (retest, dose inferred, filed as 0.5).
Setting [8] is: at 50.0 µM (retest, dose inferred, filed as 5.0).

On to `CCCCC(CC)CNC(=O)CI` (configuration not stated), for which the growth inhibition in assay [1] (setting [7]) was 11%; in assay [1] (setting [8]), 66%; in assay [2] (setting [7]), -2%; in assay [2] (setting [8]), 22%; in assay [3] (setting [7]) it was 9%; in assay [3] (setting [8]) it was 6%. In addition, the growth inhibition was 9% in assay [4] (setting [7]), 76% (active) in assay [4] (setting [8]), -13% in assay [5] (setting [7]) and 51% in assay [5] (setting [8]).
As for `C/C(=N\NC(=S)N1CCC1)c1ccccn1`, the growth inhibition in assay [1] (setting [7]) is 91% (active); in assay [1] (setting [8]), 96% (active); in assay [2] (setting [7]) it was 88% (active); in assay [2] (setting [8]), 98% (active); in assay [3] (setting [7]), 93% (active); in assay [3] (setting [8]) it was 96% (active). The growth inhibition was 87% (active) in assay [3] (at 50.0 µM); 94% (active) in assay [4] (setting [7]); 98% (active) in assay [4] (setting [8]); 87.5% (active) in assay [4] (at 50.0 µM); 93% (active) in assay [5] (setting [7]); 96% (active) in assay [5] (setting [8]).
As to `O=C(/C=C/c1ccccc1)c1ccc(N=Cc2ccccc2)cc1`, the growth inhibition in assay [1] (setting [7]) is -37%; in assay [1] (setting [8]), 30%; in assay [2] (setting [7]) it was 6%; in assay [2] (setting [8]) it was 21%; in assay [6] (setting [7]) it was 2%; in assay [6] (setting [8]) it was 68%. Further, the growth inhibition in assay [3] (setting [7]) was 1%; in assay [3] (setting [8]), 6%; in assay [4] (setting [7]) it was 7%; in assay [4] (setting [8]), 54%; in assay [5] (setting [7]), 8%; in assay [5] (setting [8]), 38%.
For `Cc1ccc(NC2=CC(=O)C(=O)c3ccccc32)cc1`, the growth inhibition in assay [1] (at 50.0 µM) was 30% and 22.6% and 45.2%; in assay [2] (at 50.0 µM) it was 40.7% and 36% and 14.1%; in assay [6] (at 50.0 µM), 25% and 26.8% and 32.3%; in assay [3] (at 50.0 µM), 5.55% and 8.9% and 30.9%; in assay [4] (at 50.0 µM), 25.1% and 26.9% and 54.6%; in assay [5] (at 50.0 µM), 15.4% and 60.9% and 33.4%.
As for `COC(=O)C(CC(C)C)NC(=O)CN1C(=O)c2ccccc2C1=O` (configuration not stated), the growth inhibition is -12.9% and 9.2% in assay [1] (at 50.0 µM); -5.95% and 10.9% in assay [2] (at 50.0 µM); 6.75% and 4.6% in assay [6] (at 50.0 µM); 5.05% and 6.3% in assay [3] (at 50.0 µM); -10% and 7.3% in assay [4] (at 50.0 µM); -2.4% and 1.45% in assay [5] (at 50.0 µM).
In the case of `Cc1cc(Cc2cc(C)c(O)c(C(=O)O)c2)cc(C(=O)O)c1O`, the growth inhibition in assay [1] (at 50.0 µM) was 0.25% and -7.15%; in assay [2] (at 50.0 µM), 10.1% and -0.4%; in assay [6] (at 50.0 µM), 2.35% and 0.2%; in assay [3] (at 50.0 µM), -91.8% and -2.45%; in assay [4] (at 50.0 µM), 27.3% and 4.85%; in assay [5] (at 50.0 µM), 7.05% and -16.3%.
For `Cc1ccc(C)c(NC(=O)CC2Sc3ccccc3NC2=O)c1` (configuration not stated), the growth inhibition in assay [1] (at 50.0 µM) was -0.4% and -7.3%; in assay [2] (at 50.0 µM) it was -25.8% and -19.4%; in assay [6] (at 50.0 µM), 8.4% and -28.5%; in assay [3] (at 50.0 µM), 21.9% and 8.45%; in assay [4] (at 50.0 µM), 26.3% and 10.3%; in assay [5] (at 50.0 µM) it was -5.05% and -88%.
For the compound `CC(O)C(=O)NCCc1ccccc1` (configuration not stated), the growth inhibition in assay [1] (setting [7]) was 8%; in assay [1] (setting [8]), 4%; in assay [2] (setting [7]), -3%; in assay [2] (setting [8]) it was -2%; in assay [6] (setting [7]) it was -1%; in assay [6] (setting [8]) it was 1%. In addition, the growth inhibition is 2% in assay [3] (setting [7]); 3% in assay [3] (setting [8]); -1% in assay [4] (setting [7]); -2% in assay [4] (setting [8]); 4% in assay [5] (setting [7]); 10% in assay [5] (setting [8]).
For `Oc1ccc(/C=C/c2ccc(Cl)cc2)cc1`, the growth inhibition in assay [1] (setting [7]) was -26%; in assay [1] (setting [8]), 97% (active); in assay [2] (setting [7]), 5%; in assay [2] (setting [8]) it was 98% (active); in assay [6] (setting [7]) it was 4%; in assay [6] (setting [8]) it was 97% (active). Also, the growth inhibition in assay [3] (setting [7]) was 7%; in assay [3] (setting [8]), 97% (active); in assay [4] (setting [7]) it was 10%; in assay [4] (setting [8]), 98% (active); in assay [5] (setting [7]), 13%; in assay [5] (setting [8]) it was 96% (active).
As to `CCCc1ccc(OC2OC(COC(C)=O)C(OC(C)=O)C(OC(C)=O)C2OC(C)=O)cc1` (configuration not stated), the growth inhibition in assay [1] (at 50.0 µM) was -7% and -12.6%; in assay [2] (at 50.0 µM) it was -9.65% and 2.4%; in assay [6] (at 50.0 µM), -13.5% and 9.65%; in assay [3] (at 50.0 µM), -5.25% and 3.95%; in assay [4] (at 50.0 µM), -37% and 5.1%; in assay [5] (at 50.0 µM), -8.05% and 4.1%.
`Cc1cccc(N=NC(C#N)C#N)c1`: the growth inhibition in assay [1] (setting [7]) was 30%; in assay [1] (setting [8]), 95% (active); in assay [2] (setting [7]), 10%; in assay [2] (setting [8]), 96% (active); in assay [6] (setting [7]), 24%; in assay [6] (setting [8]), 95% (active). Further, the growth inhibition in assay [3] (setting [7]) is -7%; in assay [3] (setting [8]), 86% (active); in assay [4] (setting [7]), 1%; in assay [4] (setting [8]) it was 94% (active); in assay [5] (setting [7]), -9%; in assay [5] (setting [8]), 95% (active).
Turning to `Cc1ccccc1N=NC(C#N)C#N`, the growth inhibition was 82% (active) in assay [1] (setting [7]); 99% (active) in assay [1] (setting [8]); 40% in assay [2] (setting [7]); 100% (active) in assay [2] (setting [8]); 85% (active) in assay [6] (setting [7]); 100% (active) in assay [6] (setting [8]). In addition, the growth inhibition in assay [3] (setting [7]) is 39%; in assay [3] (setting [8]), 99% (active); in assay [4] (setting [7]), 68%; in assay [4] (setting [8]), 100% (active); in assay [5] (setting [7]) it was 78% (active); in assay [5] (setting [8]), 99% (active).
In the case of `COc1cccc(NC(=O)c2c(SC)c(C#N)c(=O)n(N)c2N)c1`, the growth inhibition in assay [1] (setting [7]) was 4%; in assay [1] (setting [8]), 99% (active); in assay [2] (setting [7]), 10%; in assay [2] (setting [8]), 99% (active); in assay [6] (setting [7]), 7%; in assay [6] (setting [8]) it was 99% (active). Also, the growth inhibition in assay [3] (setting [7]) is 7%; in assay [3] (setting [8]), 98% (active); in assay [5] (setting [7]), 8%; in assay [5] (setting [8]) it was 99% (active).
On to `ClCC(CCl)(CCl)CCl`, for which the growth inhibition in assay [1] (at 50.0 µM) was 24.6% and 1.15%; in assay [2] (at 50.0 µM), 6.95% and -12.9%; in assay [6] (at 50.0 µM) it was 13.4% and 7.95%; in assay [3] (at 50.0 µM), 6% and 20.1%; in assay [4] (at 50.0 µM), 12.3% and -0.2%; in assay [5] (at 50.0 µM), 5.85% and 1.45%.
In the case of `CC(C)(C)S(=O)(=O)O.[Ag]`, the growth inhibition was 99% (active) in assay [1] (setting [7]); 99% (active) in assay [1] (setting [8]); 100% (active) in assay [2] (setting [7]); 99% (active) in assay [2] (setting [8]); 100% (active) in assay [6] (setting [7]); 100% (active) in assay [6] (setting [8]). The growth inhibition is 99% (active) in assay [3] (setting [7]); 99% (active) in assay [3] (setting [8]); 100% (active) in assay [4] (setting [7]); 99% (active) in assay [4] (setting [8]); 99% (active) in assay [5] (setting [7]); 99% (active) in assay [5] (setting [8]).
For the compound `CCOC(=O)C(NC(C)=O)C(=O)c1ccccc1` (configuration not stated), the growth inhibition in assay [1] (setting [7]) was -3%; in assay [1] (setting [8]), 6%; in assay [2] (setting [7]) it was -3%; in assay [2] (setting [8]) it was -4%; in assay [6] (setting [7]) it was 0%; in assay [6] (setting [8]), -1%. The growth inhibition is 11% in assay [3] (setting [7]); -4% in assay [3] (setting [8]); 2% in assay [4] (setting [7]); -1% in assay [4] (setting [8]); -35% in assay [5] (setting [7]); -6% in assay [5] (setting [8]).
